Activity calls are given as the source filed them. Unless noted, no stated cut-off is given here; in the data, active means inhibition above about 80%; inactive means the rest.
Legend:
[1] = LFS_MB_P medulloblastoma growth inhibition, cell-based, chromothripsis tumors, cisplatin or BGB combos (AID 1671449); details: LFS_MB_P medulloblastoma cells;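 further: cells exposed for 96 hours; 0% = vehicle DMSO and 100% = killing by high DMSO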
[2] = HDN33 neuroblastoma growth inhibition, cell-based, chromothripsis tumors, cisplatin or BGB combos (AID 1671450); details: HDN33 neuroblastoma cells, stronger effect = higher value;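 further: cells exposed to compound for four days; 0% = vehicle DMSO and 100% = cell killing by high DMSO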
[3] = ICB984 medulloblastoma cell growth inhibition, synergistic combos for chromothripsis tumors, cisplatin or BGB combos (AID 1671451; call rule not given here;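 further: cells exposed for 96 hours before readout; 0% = vehicle DMSO and 100% = killing by high DMSO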); details: ICB984 medulloblastoma cells, drug combinations, stronger effect = higher value
[4] = LFS_MB_1R medulloblastoma cell growth inhibition, synergistic combos for chromothripsis tumors, cisplatin or BGB combos (AID 1671452); details: LFS_MB_1R medulloblastoma cells, stronger effect = higher value;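 further: cells exposed for 96 hours before readout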
[5] = HTB85 osteosarcoma cell growth inhibition, synergistic combos for chromothripsis tumors, BGB or cisplatin IC20 combos (AID 1671453); details: HTB85 osteosarcoma cells, drug combinations, stronger effect = higher value;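 further: cells exposed for 96 hours before readout; 0% = vehicle DMSO and 100% = high DMSO killing control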
[6] = CRL2098 osteosarcoma cell growth inhibition, synergistic combos for chromothripsis tumors, BGB or cisplatin IC20 combos (AID 1671454); details: CRL2098 osteosarcoma cells, drug combinations, stronger effect = higher value;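 further: cells exposed for 96 h before readout; 0% = vehicle DMSO and 100% = killing by high DMSO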
[7] = HD-MB03 medulloblastoma cell growth inhibition, synergistic combos for chromothripsis tumors, BGB or cisplatin IC20 combos (AID 1671455; in the data active means inhibition above about 83%;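 further: 0% = vehicle DMSO and 100% = high DMSO as cytotoxic control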); details: HD-MB03 medulloblastoma cells, stronger effect = higher value
[8] = UWB1.289 ovarian carcinoma cell growth inhibition, synergistic combos for chromothripsis tumors, BGB or cisplatin combos (AID 1671456); details: UWB1.289 ovarian carcinoma cells, stronger effect = higher value;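 further: cells exposed to compound for four days; 0% = vehicle DMSO and 100% = killing by high DMSO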
[9] = LFS_MB_2R medulloblastoma cell growth inhibition, synergistic combos for chromothripsis tumors, cisplatin combos (AID 1671457); details: LFS_MB_2R medulloblastoma cells, stronger effect = higher value;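 further: cells exposed to compound for four days before readout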
[10] = MDA-MB-436 breast carcinoma cell growth inhibition, synergistic combos for chromothripsis tumors, BGB or cisplatin combos (AID 1671458; call rule not given here;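 further: cells exposed for 96 hours; 0% = vehicle DMSO and 100% = killing by high DMSO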); details: MDA-MB-436 breast carcinoma growth inhibition, drug combinations, stronger effect = higher value
[11] = UWB1.289_BRCA1 ovarian cancer growth, cell-based, BGB or cisplatin combinations (AID 1671459); details: UWB1.289 BRCA1 ovarian carcinoma, drug combinations, stronger effect = higher value
[12] = human astrocyte viability loss, single and combined drugs, cytotoxicity control for chromothriptic childhood tumor combination screen, cell-based, BGB or cisplatin IC20 combos (AID 1671460); details: Human astrocytes, drug combinations, stronger effect = higher value;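 further: cells exposed to compounds for 96 hours before viability readout; 0% = vehicle and 100% = killing control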
[13] = growth inhibition of BT084 medulloblastoma cells, cell-based, ICGC_MB145, cisplatin and BGB IC40 combos (AID 1671461); details: drug combinations, stronger effect = higher value;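 further: cells exposed to drugs for 96 hours; 0% = vehicle DMSO and 100% = high DMSO full killing control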
[14] = growth inhibition of RCMB18 medulloblastoma cells, cell-based, cisplatin and BGB IC40 combos (AID 1671462); details: stronger effect = higher value;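 further: cells exposed to compound for four days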
[15] = growth inhibition of CRL1545 osteosarcoma cells, cell-based, cisplatin and BGB IC20 combos (AID 1671464); details: stronger effect = higher value;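 further: cells exposed to compound for 96 hours before readout; 0% = vehicle DMSO and 100% = high DMSO killing control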
[16] = measured here: combination with BGB IC40, at 0.05 µM
[17] = measured here: with BGB IC20 combination, at 0.5 µM
[18] = measured here: with cisplatin IC20 combination, at 0.5 µM
[19] = measured here: combination with cisplatin, at 0.5 µM
[20] = measured here: combination with cisplatin, at 5 µM

## CC(C)OC(=O)[C@H](C)NP(=O)(OC[C@H]1O[C@@H](n2ccc(=O)[nH]c2=O)C(C)(F)[C@@H]1O)Oc1ccccc1 (stereo partly drawn)
[1]; at 0.5 µM, stronger effect = higher value
  inhibition: -8.8% (inactive)
[1]; measured here: combination with BGB IC20, at 0.005 µM
  inhibition: -10.9%
[1]; measured here: combination with BGB IC40, at 0.005 µM
  inhibition: -13.1%
[1]; [16]
  inhibition: 0.698%
[1]; measured here: combination with cisplatin, at 0.5 µM, stronger effect = higher value
  inhibition: -3.91%
[1]; measured here: combination with cisplatin, at 5 µM, stronger effect = higher value
  inhibition: -25.1%
[2]; BGB combo, at 5 µM
  inhibition: -13.9%
[2]; at 0.5 µM
  inhibition: -10.3% (inactive)
[2]; cisplatin combo, at 5 µM
  inhibition: -30.6%
[2]; [17]
  inhibition: -4.98%
[2]; [18]
  inhibition: -21.3%
[2]; single agent, at 5 µM
  inhibition: -29.9%
[3]; BGB IC20 combo, at 0.005 µM
  inhibition: -1.44%
[3]; BGB IC40 combo, at 0.005 µM
  inhibition: -42.6%
[3]; BGB IC40 combo, at 0.05 µM
  inhibition: -35.5%
[3]; at 0.5 µM
  inhibition: -42.2% (inactive)
[3]; cisplatin combo, at 0.05 µM
  inhibition: -40.8%
[3]; cisplatin combo, at 0.5 µM
  inhibition: -53.1%
[3]; cisplatin combo, at 5 µM
  inhibition: -16.6%
[3]; measured here: 5 uM single agent, at 5 µM
  inhibition: -3.56%
[4]; at 0.5 µM
  inhibition: -22.9% (inactive)
[4]; [16]
  inhibition: -33.4%
[4]; [19]
  inhibition: -43%
[4]; [20]
  inhibition: -63%
[5]; at 0.5 µM
  inhibition: -9.04% (inactive)
[5]; measured here: with BGB IC20, at 0.5 µM
  inhibition: -19.6%
[5]; measured here: with BGB IC20, at 5 µM
  inhibition: 7.36%
[5]; measured here: with cisplatin IC20, at 0.5 µM
  inhibition: -19.1%
[5]; measured here: with cisplatin IC20, at 5 µM
  inhibition: -2.79%
[5]; single agent, at 5 µM
  inhibition: 9.61%
[6]; at 0.5 µM
  inhibition: -24.2% (inactive)
[6]; measured here: combination with BGB at IC20, at 0.5 µM
  inhibition: -7.71%
[6]; measured here: combination with cisplatin at IC20, at 0.5 µM
  inhibition: -18.3%
[7]; at 0.5 µM
  inhibition: -8.35% (inactive)
[7]; measured here: combo with BGB at IC20, at 0.5 µM
  inhibition: -6.27%
[7]; measured here: combo with cisplatin at IC20, at 0.5 µM
  inhibition: -4.66%
[8]; at 0.5 µM
  inhibition: -8.12% (inactive)
[8]; measured here: inhibition with BGB combination, at 0.05 µM
  inhibition: -21%
[8]; measured here: inhibition with cisplatin combination, at 0.05 µM
  inhibition: -18.4%
[9]; at 0.5 µM
  inhibition: -25.3% (inactive)
[9]; [19]
  inhibition: -17.8%
[9]; [20]
  inhibition: -16.1%
[10]; at 0.5 µM
  inhibition: -10.8% (inactive)
[10]; measured here: BGB combination, at 0.5 µM
  inhibition: -6.58%
[10]; measured here: BGB combination, at 5 µM
  inhibition: -5.34%
[10]; measured here: cisplatin combination, at 0.5 µM
  inhibition: -21%
[10]; measured here: cisplatin combination, at 5 µM
  inhibition: -5.77%
[11]; BGB combination, concentration series, at 5 µM
  inhibition: 5.64%
[11]; at 0.5 µM
  inhibition: -2.85% (inactive)
[11]; cisplatin combination, concentration series, at 5 µM
  inhibition: 12.8%
[12]; at 0.5 µM
  inhibition: 9.43% (inactive)
[12]; measured here: combo with BGB IC20, at 0.5 µM
  inhibition: 6.4%
[12]; measured here: combo with cisplatin IC20, at 0.5 µM
  inhibition: 11.7%
[13]; at 0.5 µM
  inhibition: -25.9% (inactive)
[13]; cisplatin combination, at 0.5 µM
  inhibition: -7.08%
[13]; cisplatin combination, at 5 µM
  inhibition: 2.71%
[13]; measured here: BGB IC40 combination 0.05 uM, at 0.05 µM
  inhibition: 66.2%
[13]; single agent, at 5 µM
  inhibition: 3.91%
[14]; at 0.5 µM
  inhibition: -23.5% (inactive)
[14]; cisplatin combo, at 5 µM
  inhibition: -18.9%
[14]; measured here: BGB IC40 combination, at 0.05 µM
  inhibition: 1.12%
[14]; [19]
  inhibition: 19.3%
[14]; single agent, at 5 µM
  inhibition: -63.1%
[15]; at 0.5 µM
  inhibition: -19.7% (inactive)
[15]; [17]
  inhibition: -19.2%
[15]; [18]
  inhibition: -19.9%
[15]; single agent, at 0.05 µM
  inhibition: 7.91%
[15]; single agent, at 5 µM
  inhibition: -24.5%
